Laboratory results published in the supplement of paper PMC6555819.

Columns and labels:
Assay in all cases: PBM binding z-score (relative to random genomic background probes); higher = stronger binding; sequences stand for … in GC…GCGATTGACAGCGTAGAATGAAGG
[1] = test system: PPARg:RXRa DBDmut IVT, anti-RXR (DBD mutation: RXRa K156A/R161A, NR concentration 270 nM, RXRa partner concentration 90 nM)
Procedure, shortened: (§1)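 Custom Agilent 4×180K protein-binding microarrays carried double-stranded probes. Their 34-nt variable regions held direct-repeat seeds, single-nucleotide variants, half-site ablations and random human genomic background sequences. Arrays were incubated 1 h with ligand-free nuclear receptor dimers in PBS pH 7.4, 2% milk, 0.02% Triton X-100, 1 mM DTT, 0.2 mg/mL BSA and 0.4 mg/ml salmon testes DNA. Antibodies against each partner (one per run) detected binding, and scanned fluorescence was regression-normalized. Binding z-scores use random background probes as reference.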

[2] = test system: PPARg:RXRa IVT, anti-PPARg (NR concentration 270 nM, RXRa partner concentration 90 nM)
Procedure, shortened: as §1

[3] = test system: PPARg DBDmut:RXRa IVT, anti-PPARg (DBD mutation: PPARg1 K132A/R137A, NR concentration 270 nM, RXRa partner concentration 90 nM)
Procedure, shortened: as §1

[4] = test system: PPARg DBDmut IVT, anti-PPARg (DBD mutation: PPARg1 K132A/R137A, NR concentration 270 nM)
Procedure, shortened: as §1

[5] = test system: PPARg homodimer (NR concentration 180 nM)
Procedure, shortened: as §1

[6] = test system: PXR:RXRa (NR concentration 270 nM, RXRa partner concentration 90 nM)
Procedure, shortened: as §1

[7] = test system: PXR homodimer (NR concentration 270 nM)
Procedure, shortened: as §1

[8] = test system: RARa:RXR (NR concentration 270 nM, RXRa partner concentration 90 nM)
Procedure, shortened: as §1

[9] = test system: RARa homodimer (NR concentration 270 nM)
Procedure, shortened: as §1

[10] = test system: RARb:RXRa (NR concentration 270 nM, RXRa partner concentration 90 nM)
Procedure, shortened: as §1

[11] = test system: RARb homodimer (NR concentration 270 nM)
Procedure, shortened: as §1

[12] = test system: RARg:RXRa (NR concentration 270 nM, RXRa partner concentration 90 nM)
Procedure, shortened: as §1

[13] = test system: RARg homodimer (NR concentration 270 nM)
Procedure, shortened: as §1

[14] = test system: RXRa DBDmut IVT, anti-RXR (DBD mutation: RXRa K156A/R161A, NR concentration 90 nM)
Procedure, shortened: as §1

[15] = test system: RXRa homodimer (NR concentration 180 nM)
Procedure, shortened: as §1

[16] = test system: THRa:RXRa (NR concentration 90 nM, RXRa partner concentration 90 nM)
Procedure, shortened: as §1

[17] = test system: THRa homodimer (NR concentration 90 nM)
Procedure, shortened: as §1

[18] = test system: VDR:RXRa (NR concentration 270 nM, RXRa partner concentration 90 nM)
Procedure, shortened: as §1

[19] = test system: VDR homodimer (NR concentration 270 nM)
Procedure, shortened: as §1

Sequence | PBM binding z-score [1] | PBM binding z-score [2] | PBM binding z-score [3] | PBM binding z-score [4] | PBM binding z-score [5] | PBM binding z-score [6] | PBM binding z-score [7] | PBM binding z-score [8] | PBM binding z-score [9] | PBM binding z-score [10] | PBM binding z-score [11] | PBM binding z-score [12] | PBM binding z-score [13] | PBM binding z-score [14] | PBM binding z-score [15] | PBM binding z-score [16] | PBM binding z-score [17] | PBM binding z-score [18] | PBM binding z-score [19]
CCTACAGGGCCAAGGTCATTGATCAGTCAAAGCA | 0.158 | 1.47 | -0.788 | -0.319 | 1.8 | 3.54 | 1.53 | 3.67 | 0.267 | 3.47 | 3.47 | 3.94 | 3.71 | 1.5 | 3.32 | 3.46 | 1.93 | 3.39 | 2.91
GCTGCTAGGTCAGGTTGGTCAGCTAACGGGTACG | 2.95 | 2.05 | -0.747 | -0.959 | 0.974 | 0.333 | -0.532 | 0.458 | -0.285 | 3.33 | 2.53 | 2.7 | 3.45 | 0.582 | 0.927 | 1.84 | 0.48 | – | 0.466
GCTTACGGGTCAAAGGTTATAACATGAATAGAAT | 4.69 | 5.8 | 1.74 | 2.86 | 3.61 | 6.24 | 0.489 | 8.14 | 0.937 | 4.53 | 3.48 | 6.91 | 4.77 | 2.43 | 9.77 | 4.13 | 0.296 | 5.68 | 1.8
ACTAGTTGGTCAGCTGAGGTCACACAAAATTCGG | 1.6 | 2.89 | 0.792 | 0.409 | 3.4 | 5.63 | 2.18 | 4.78 | 1.17 | 3.87 | 4.3 | 4.32 | 4.78 | 1.52 | 4.23 | 5.01 | 5.35 | – | 3.83
CCTACTGGGGCAAAGGTCATTGATTCCAATGCTC | 6.11 | 7.2 | 0.312 | -0.624 | 2.42 | 5.6 | 0.979 | 6.37 | 0.341 | 4.66 | 4.6 | 6.11 | 4.61 | 0.782 | 6.93 | 3.66 | 0.71 | – | 1.92
CCTACTGGGCCAACAAGGTCATTGATGCCGATAA | 3.7 | 4.68 | -0.0965 | -0.198 | 2.24 | 3.92 | 3.62 | 3.64 | 0.0671 | 2.8 | 3.24 | 2.97 | 2.76 | 0.655 | 3 | 3.4 | 2.41 | – | 3.7
TATACAGGGTCTAAGGCCAGAGTACGAATGTCGA | -0.0368 | 0.912 | 0.973 | 0.725 | 0.023 | -0.0788 | 0.0324 | -0.102 | 0.373 | 0.935 | 0.78 | 0.921 | 1.04 | 0.336 | 0.544 | 1.05 | 0.535 | – | 1.12
ATATGTAGGTTAAGGGTCATGCAGGTTGGTTCGC | 7.69 | 7.88 | 4.88 | 2.56 | 5.05 | 5.37 | 2.16 | 6.47 | 2.37 | 3.73 | 3.89 | 5.07 | 3.84 | 1.76 | 6.52 | 3.5 | 1.93 | 5.46 | 3.81
GATTACGGGTCAAAGGTTATAGCATGAATAGAAT | 5.21 | 6.61 | 1.49 | 3.11 | 2.97 | 6.03 | 0.645 | 8.43 | 1.34 | 4.69 | 3.44 | 7.12 | 4.85 | 2.27 | 9.48 | 3.95 | 0.146 | 5.82 | 1.64
CCTTACGGGTCGCTGACAGGTTATAGCATTTGGA | 0.346 | 0.0988 | -0.356 | -0.76 | 0.641 | 1 | -0.0348 | 1.68 | -0.0216 | 1.18 | 1.02 | 2.45 | 1.01 | 0.55 | 1.78 | 0.913 | -0.259 | 0.961 | 0.138
CCTTACGGGTCAGTGACAGGTTATAGCATTTGGA | 1.83 | 1.86 | 0.385 | 0.16 | 1.97 | 2.36 | 0.241 | 3.19 | 0.476 | 3.5 | 2.85 | 4.61 | 3.43 | 1.05 | 3.29 | 2.15 | 0.134 | – | 0.572
GGAACGGGGGCATTCGAGTTGATAGCATGGCGAT | 3.24 | 5.37 | 8.85 | 10.9 | 1.37 | 5.15 | 3.02 | 2.94 | 0.259 | 2.9 | 1.62 | 2.68 | 2.39 | 3.78 | 2.47 | 4.15 | 1.09 | – | 4.57
AGAATGAGGTTAAGATTAGGGAAACAGAATACAT | 2.37 | 2.53 | 0.926 | 1.13 | 1.38 | 1.24 | 0.222 | 2.11 | 1.36 | 1.91 | 0.693 | 1.98 | 1.56 | 1.13 | 2.57 | 2.63 | 0.72 | 1.36 | 0.435
CCTACTGGGCCAAAACGGTCATTGATGCCGATAA | 2.93 | 2.65 | 0.0613 | 0.25 | 0.299 | -0.497 | -0.344 | -0.365 | -0.523 | 0.875 | 1.39 | 0.276 | 0.635 | -0.682 | -0.274 | -0.206 | -0.538 | – | -0.184
CGAACTAGTTCAAGGACAGTGAATCTCCGCACGC | 0.894 | -0.296 | -0.635 | -0.503 | 0.151 | 0.352 | 0.308 | 0.402 | -0.835 | 1.53 | 0.95 | 0.588 | 0.91 | 1.78 | 0.544 | 2.01 | 1.47 | 0.348 | 0.883
